Test results from PubChem BioAssay.
Results filed as inconclusive are left out. Active and inactive are the calls of the source. Unless noted, the limit is not given here; nearly all actives have AC50 up to about 26 µM.

Assay: JHH-DIPG-1 glioma cell viability, MIPE5.0 library, CellTiter-Glo luminescence, qHTS (AID 1347067);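 also: cells exposed to compound for 48 hours before readout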
Settings: JHH-DIPG-1 glioma viability, CellTiter-Glo ATP luminescence

Which AC50 does the source give for `COc1cc([C@@H]2c3cc4c(cc3[C@H](O)[C@H]3COC(=O)[C@@H]23)OCO4)cc(OC)c1OC` here?
Its AC50 is 1.05 µM (active).

Which outcome does the source give for `COc1ccc([C@@H]2CC(=O)c3c(O)cc(O[C@@H]4O[C@H](CO[C@@H]5O[C@@H](C)[C@H](O)[C@@H](O)[C@H]5O)[C@@H](O)[C@H](O)[C@H]4O)cc3O2)cc1O` here?
The outcome was “inactive”.

Which AC50 does the source give for `C[C@H]1O[C@@H](O[C@H]2[C@@H](O)C[C@H](O[C@H]3[C@@H](O)C[C@H](O[C@H]4CC[C@@]5(C)[C@H](CC[C@@H]6[C@@H]5C[C@@H](O)[C@]5(C)[C@@H](C7=CC(=O)OC7)CC[C@]65O)C4)O[C@@H]3C)O[C@@H]2C)C[C@H](O)[C@@H]1O` here?
Its AC50 is 0.0661 µM (active).

For `C=C1CC[C@@H]2[C@](C)(CO)[C@H](O)CC[C@@]2(C)[C@@H]1C/C=C1/C(=O)OC[C@H]1O`, which AC50 is on record?
Its AC50 is 14.8 µM (active).

For `CN[C@H](CC(C)C)C(=O)N[C@H]1C(=O)N[C@@H](CC(N)=O)C(=O)N[C@H]2C(=O)N[C@H]3C(=O)N[C@H](C(=O)N[C@H](C(=O)O)c4cc(O)cc(O)c4-c4cc3ccc4O)[C@H](O)c3ccc(c(Cl)c3)Oc3cc2cc(c3O[C@@H]2O[C@H](CO)[C@@H](O)[C@H](O)[C@H]2O[C@H]2C[C@](C)(N)[C@H](O)[C@H](C)O2)Oc2ccc(cc2Cl)[C@H]1O`, which outcome is on record?
Its outcome is “inactive”.

With `C=C(C)[C@@H]1CC[C@]2(C(=O)O)CC[C@]3(C)[C@H](CC[C@@H]4[C@@]5(C)CC[C@H](O)C(C)(C)[C@@H]5CC[C@]43C)[C@@H]12` as the compound, how does the outcome read?
Its outcome is “inactive”.

For `C[C@@H]1[C@H](O)[C@@H](C)/C=C/C=C/C=C/C=C/C=C/C=C/C=C/[C@H](O[C@@H]2O[C@H](C)[C@@H](O)[C@H](N)[C@@H]2O)C[C@@H]2O[C@](O)(C[C@@H](O)C[C@@H](O)[C@H](O)CC[C@@H](O)C[C@@H](O)CC(=O)O[C@H]1C)C[C@H](O)[C@H]2C(=O)O`, which outcome is on record?
The outcome was “inactive”.

For `COc1ccc(-c2cc(=O)c3c(O)cc(O[C@@H]4O[C@H](CO[C@@H]5O[C@@H](C)[C@H](O)[C@@H](O)[C@H]5O)[C@@H](O)[C@H](O)[C@H]4O)cc3o2)cc1O`, which outcome is on record?
The outcome was “inactive”.

For `CC(C)(O)CC[C@@H](O)[C@](C)(O)[C@H]1CC[C@@]2(O)C3=CC(=O)[C@@H]4C[C@@H](O)[C@@H](O)C[C@]4(C)[C@H]3CC[C@]12C`, which outcome is on record?
The outcome was “inactive”.

For `Nc1ccn([C@@H]2O[C@H](CO)[C@@H](O)[C@H]2O)c(=O)n1`, which outcome is on record?
The outcome was “inactive”.

Which AC50 does the source give for `COc1cc([C@@H]2c3cc4c(cc3[C@@H](O[C@@H]3O[C@@H]5CO[C@@H](c6cccs6)O[C@H]5[C@H](O)[C@H]3O)[C@H]3COC(=O)[C@H]23)OCO4)cc(OC)c1O` here?
Its AC50 is 9.34 µM (active).

For `COc1cc(NS(C)(=O)=O)ccc1Nc1c2ccccc2nc2ccccc12`, which AC50 is on record?
The AC50 was 16.6 µM (active).

With `CC(C)(S)[C@@H](N)C(=O)O` as the compound, how does the outcome read?
Its outcome is “inactive”.

For `C[C@H](CCC(=O)O)[C@H]1CC[C@H]2[C@@H]3[C@H](O)C[C@@H]4C[C@H](O)CC[C@]4(C)[C@H]3CC[C@]12C`, which outcome is on record?
Its outcome is “inactive”.

With `CCC(=O)NCC[C@@H]1CCc2ccc3c(c21)CCO3` as the compound, how does the outcome read?
Its outcome is “inactive”.

Which outcome does the source give for `CCC[C@@H]1C[C@@H](C(=O)N[C@@H]([C@H]2O[C@H](SC)[C@H](O)[C@@H](O)[C@H]2O)[C@H](C)Cl)N(C)C1` here?
The outcome was “inactive”.

Which AC50 does the source give for `CC[C@@]1(O)C[C@H](O[C@H]2C[C@H](N(C)C)[C@H](O[C@H]3C[C@H](O)[C@H](O[C@H]4CCC(=O)[C@H](C)O4)[C@H](C)O3)[C@H](C)O2)c2c(cc3c(c2O)C(=O)c2c(O)cccc2C3=O)[C@H]1C(=O)OC` here?
The AC50 was 11.8 µM (active).

With `N=c1ccn2c(n1)O[C@H]1[C@H](O)[C@@H](CO)O[C@H]12` as the compound, how does the outcome read?
The outcome was “inactive”.

Which outcome does the source give for `CC1(C)[C@@H](O)CC[C@]2(C)[C@H]3C(=O)C=C4[C@@H]5C[C@@](C)(C(=O)O)CC[C@]5(C)CC[C@@]4(C)[C@]3(C)CC[C@@H]12` here?
Its outcome is “inactive”.

Assay: growth inhibition of DIPG cells – cell-based, MIPE5.0 library, qHTS (AID 1347068; cut-off not given, nearly all actives have IC50 up to about 30 µM;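 as to IC50: cells exposed to compound for 48 hours before viability readout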)
Settings: SU-DIPG-XXV viability

For `COc1cc([C@@H]2c3cc4c(cc3[C@H](O)[C@H]3COC(=O)[C@@H]23)OCO4)cc(OC)c1OC`, which IC50 is on record?
Its IC50 is 0.934 µM (active).

With `COc1ccc([C@@H]2CC(=O)c3c(O)cc(O[C@@H]4O[C@H](CO[C@@H]5O[C@@H](C)[C@H](O)[C@@H](O)[C@H]5O)[C@@H](O)[C@H](O)[C@H]4O)cc3O2)cc1O` as the compound, how does the outcome read?
Its outcome is “inactive”.

For `C=C1CC[C@@H]2[C@](C)(CO)[C@H](O)CC[C@@]2(C)[C@@H]1C/C=C1/C(=O)OC[C@H]1O`, which IC50 is on record?
The IC50 was 20.9 µM (active).

Which outcome does the source give for `CN[C@H](CC(C)C)C(=O)N[C@H]1C(=O)N[C@@H](CC(N)=O)C(=O)N[C@H]2C(=O)N[C@H]3C(=O)N[C@H](C(=O)N[C@H](C(=O)O)c4cc(O)cc(O)c4-c4cc3ccc4O)[C@H](O)c3ccc(c(Cl)c3)Oc3cc2cc(c3O[C@@H]2O[C@H](CO)[C@@H](O)[C@H](O)[C@H]2O[C@H]2C[C@](C)(N)[C@H](O)[C@H](C)O2)Oc2ccc(cc2Cl)[C@H]1O` here?
The outcome was “inactive”.

For `C=C(C)[C@@H]1CC[C@]2(C(=O)O)CC[C@]3(C)[C@H](CC[C@@H]4[C@@]5(C)CC[C@H](O)C(C)(C)[C@@H]5CC[C@]43C)[C@@H]12`, which outcome is on record?
The outcome was “inactive”.

For `C[C@@H]1[C@H](O)[C@@H](C)/C=C/C=C/C=C/C=C/C=C/C=C/C=C/[C@H](O[C@@H]2O[C@H](C)[C@@H](O)[C@H](N)[C@@H]2O)C[C@@H]2O[C@](O)(C[C@@H](O)C[C@@H](O)[C@H](O)CC[C@@H](O)C[C@@H](O)CC(=O)O[C@H]1C)C[C@H](O)[C@H]2C(=O)O`, which outcome is on record?
The outcome was “inactive”.

For `COc1ccc(-c2cc(=O)c3c(O)cc(O[C@@H]4O[C@H](CO[C@@H]5O[C@@H](C)[C@H](O)[C@@H](O)[C@H]5O)[C@@H](O)[C@H](O)[C@H]4O)cc3o2)cc1O`, which outcome is on record?
The outcome was “inactive”.

Which outcome does the source give for `CC(C)(O)CC[C@@H](O)[C@](C)(O)[C@H]1CC[C@@]2(O)C3=CC(=O)[C@@H]4C[C@@H](O)[C@@H](O)C[C@]4(C)[C@H]3CC[C@]12C` here?
The outcome was “inactive”.

Which outcome does the source give for `Nc1ccn([C@@H]2O[C@H](CO)[C@@H](O)[C@H]2O)c(=O)n1` here?
The outcome was “inactive”.

With `CC(C)(S)[C@@H](N)C(=O)O` as the compound, how does the outcome read?
The outcome was “inactive”.

Which outcome does the source give for `C[C@H](CCC(=O)O)[C@H]1CC[C@H]2[C@@H]3[C@H](O)C[C@@H]4C[C@H](O)CC[C@]4(C)[C@H]3CC[C@]12C` here?
Its outcome is “inactive”.

For `CCC(=O)NCC[C@@H]1CCc2ccc3c(c21)CCO3`, which outcome is on record?
Its outcome is “inactive”.

For `CCC[C@@H]1C[C@@H](C(=O)N[C@@H]([C@H]2O[C@H](SC)[C@H](O)[C@@H](O)[C@H]2O)[C@H](C)Cl)N(C)C1`, which outcome is on record?
The outcome was “inactive”.

With `CC1(C)[C@@H](O)CC[C@]2(C)[C@H]3C(=O)C=C4[C@@H]5C[C@@](C)(C(=O)O)CC[C@]5(C)CC[C@@]4(C)[C@]3(C)CC[C@@H]12` as the compound, how does the outcome read?
Its outcome is “inactive”.
